Measured values taken from PubChem BioAssay (NCATS).
Where “and” joins values, the source holds several entries; their conditions need not be identical. Equal entries are not always repeated. Results filed as inconclusive are left out. Entries that show only a call come without a potency. Calls of active or inactive are those of the source. Unless noted, calls come from the whole dose curve; as a rule, active = well fitted curve in the direction sought with a large enough effect; inconclusive = small, poorly fitted or top-dose-only effect, or another doubt; inactive = no such curve, though single readings can be large; an effect the other way counts as inactive or inconclusive.

Tests used:
[1] = Cell Viability - LYMP2-015 (AID 971); note: nearly all actives have a fitted effect of over 55% in size
Outline: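 Cells are seeded at 2500 per well and incubated 5 hr at 37 C. Compounds are added across a concentration series for 24 hr at 37 C. CellTiter-Glo is added, and luminescence is read after 30 min at room temperature.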

[2] = Cell Viability - LYMP2-017 (AID 972); note: series mostly up to about 92 µM; nearly all actives have a fitted effect of over 55% in size
Outline: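 Cytotoxicity is scored as a concentration-dependent drop in cellular ATP in a human lymphoblastoid line after 24 hr treatment at 37 C. Values are AC50s from Hill-equation modelling.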

[3] = Cell Viability - LYMP2-019 (AID 973); note: nearly all actives have a fitted effect of over 55% in size
Outline: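 Cytotoxicity is scored as a concentration-dependent drop in cellular ATP after cells (2500/well) receive compound for 24 hr at 37 C. Tetraoctylammonium bromide serves as positive control.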

[4] = Cell Viability - LYMP2-021 (AID 974);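 note: compound exposure lasts 24 hours at 37 °C; nearly all actives have a fitted effect of over 55% in size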
Outline: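 Loss of cellular ATP, measured with a luciferase-based CellTiter-Glo readout, serves as the toxicity signal in human lymphoblastoid cells treated for 24 hours at 37 C. Potency is reported as AC50 from a standard Hill model.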

[5] = Cell Viability - LYMP2-023 (AID 975)
Outline: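 Steps: seed 2500 human lymphoblastoid cells per well, incubate 5 hr at 37 C, add compound for 24 hr at 37 C, add CellTiter-Glo, hold 30 min at room temperature, read luminescence. AC50 derived by Hill modelling.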

[6] = Cell Viability - LYMP2-025 (AID 976); note: series mostly up to about 92 µM
Outline: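 Acute cytotoxicity is scored as a concentration-dependent fall in intracellular ATP, measured by luciferase luminescence, in human lymphoblastoid LYMP2-025 cells exposed to compound for 24 hours at 37 C. AC50 values come from standard Hill fits.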

[7] = Cell Viability - LYMP2-002 (AID 977);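 note: series mostly up to about 92 µM; compound exposure lasted 24 h at 37 °C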
Outline: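 Human lymphoblastoid cells (2500/well) in complete medium were preincubated 5 hr at 37 C, then exposed to compounds for 24 hr at 37 C. Intracellular ATP was read by CellTiter-Glo luminescence; AC50 came from Hill-equation concentration-response fits.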

[8] = Cell Viability - LYMP2-006 (AID 978); note: series mostly up to about 92 µM; nearly all actives have a fitted effect of over 60% in size
Outline: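 Human lymphoblastoid cells (LYMP2-006), 2500/well in complete medium, were treated with compound for 24 hr at 37 C. Cellular ATP was read by CellTiter-Glo luminescence after 30 min, and AC50 values came from Hill-equation fits of concentration-response data.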

[9] = Cell Viability - LYMP2-007 (AID 979);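 note: cells exposed to compound for 24 h before reading; nearly all actives have a fitted effect of over 60% in size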
Outline: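 Cells are seeded at 2500 per well and rested 5 hr. Compounds are then added over a concentration series for 24 hr at 37 C. CellTiter-Glo is added for 30 min at room temperature before luminescence reading.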

[10] = Cell Viability - LYMP2-008 (AID 980); note: nearly all actives have a fitted effect of over 60% in size
Outline: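 Cells seeded at 2500/well and rested 5 hr at 37 C; compounds added over a concentration range and incubated 24 hr at 37 C; CellTiter-Glo added, 30 min at room temperature; luminescence read and AC50 fitted with Hill model.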

[11] = Cell Viability - LYMP2-010 (AID 981); note: nearly all actives have a fitted effect of over 55% in size
Outline: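 Steps: seed 2500 LYMP2-010 cells per well; incubate 5 hr at 37 C; add compound; incubate 24 hr at 37 C; add CellTiter-Glo, wait 30 min at room temperature; read luminescence. Concentration-response fitted to Hill equation for AC50.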

[12] = Cell Viability - LYMP2-012 (AID 982)
[13] = Cell Viability - LYMP2-014 (AID 983); note: series mostly up to about 92 µM; nearly all actives have a fitted effect of over 50% in size
Outline: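 Cells are plated at 2500/well and left 5 hr at 37 C. Compounds are added across a concentration range and incubated 24 hr at 37 C in complete medium. CellTiter-Glo is added, and luminescence is read after 30 min at room temperature.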

[14] = Cell Viability - LYMP2-016 (AID 984); note: nearly all actives have a fitted effect of over 55% in size
Outline: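 Human lymphoblastoid LYMP2-016 cells, 2500 per well, treated with compounds for 24 h at 37 C. Viability read as intracellular ATP by CellTiter-Glo luminescence after 30 min at room temperature; AC50 from Hill fits of concentration-response.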

[15] = Cell Viability - LYMP2-020 (AID 986)
Outline: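 Seed 2500 cells per well and incubate 5 hr at 37 C. Add compounds at a concentration series and incubate 24 hr at 37 C. Add CellTiter-Glo, wait 30 min at RT, read luminescence, and fit a Hill curve for AC50.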

[16] = Cell Viability - LYMP2-022 (AID 987); note: nearly all actives have a fitted effect of over 55% in size
Outline: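 Cells were seeded at 2500 per well, rested 5 hr at 37 C, and treated with titrated compounds for 24 hr at 37 C. Cellular ATP was then quantified by luciferase luminescence, and AC50 values were derived from Hill-modelled concentration-response curves.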

[17] = Cell Viability - LYMP2-024 (AID 988); note: nearly all actives have a fitted effect of over 60% in size
Outline: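 qHTS cytotoxicity, human lymphoblastoid line, complete medium; 24 h cpd treatment, 37 C; CellTiter-Glo ATP luminescence readout; tetraoctylammonium bromide positive control; AC50 via Hill fit.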

[18] = Cell Viability - LYMP2-026 (AID 989); note: nearly all actives have a fitted effect of over 50% in size
Outline: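 Cells are seeded at 2500 per well and held 5 hr at 37 C. Compounds are added in concentration series for 24 hr, then CellTiter-Glo reagent is applied and luminescence read.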

[19] = Cell Viability - LYMP1-002 - Assay at 24 hr (AID 993)
Outline: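 Acute toxicity is measured as concentration-dependent loss of cellular ATP in a human lymphoblastoid line (Coriell LYMP1-002) after 24 h treatment in complete medium. ATP is quantified by luciferase luminescence and AC50 derived by Hill modelling.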

[20] = Cell Viability - LYMP1-002 - Assay at 40 hr (AID 994); note: nearly all actives have a fitted effect of over 60% in size
Outline: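 Cells are plated at 2500 per well and rested 5 hr at 37 C. Compounds are added and incubated 40 hr at 37 C. CellTiter-Glo reagent is added for 30 min at room temperature before luminescence is read.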

[21] = target: Glucocorticoid receptor (Homo sapiens) (UniProt P04150); test: qHTS assay for small molecule agonists of glucocorticoid receptor signaling (AID 588532; active = well fitted curve in the direction sought with a large enough effect in the signal ratio, with a control signal flat; the % refers to the signal ratio); conditions: HeLa MMTV-bla, beta-lactamase ratio, agonist, 18 h; stronger effect = higher value; percent of dexamethasone control, DMSO zero
Glucocorticoid receptor (Homo sapiens), sequence (P04150 whole entry, looked up): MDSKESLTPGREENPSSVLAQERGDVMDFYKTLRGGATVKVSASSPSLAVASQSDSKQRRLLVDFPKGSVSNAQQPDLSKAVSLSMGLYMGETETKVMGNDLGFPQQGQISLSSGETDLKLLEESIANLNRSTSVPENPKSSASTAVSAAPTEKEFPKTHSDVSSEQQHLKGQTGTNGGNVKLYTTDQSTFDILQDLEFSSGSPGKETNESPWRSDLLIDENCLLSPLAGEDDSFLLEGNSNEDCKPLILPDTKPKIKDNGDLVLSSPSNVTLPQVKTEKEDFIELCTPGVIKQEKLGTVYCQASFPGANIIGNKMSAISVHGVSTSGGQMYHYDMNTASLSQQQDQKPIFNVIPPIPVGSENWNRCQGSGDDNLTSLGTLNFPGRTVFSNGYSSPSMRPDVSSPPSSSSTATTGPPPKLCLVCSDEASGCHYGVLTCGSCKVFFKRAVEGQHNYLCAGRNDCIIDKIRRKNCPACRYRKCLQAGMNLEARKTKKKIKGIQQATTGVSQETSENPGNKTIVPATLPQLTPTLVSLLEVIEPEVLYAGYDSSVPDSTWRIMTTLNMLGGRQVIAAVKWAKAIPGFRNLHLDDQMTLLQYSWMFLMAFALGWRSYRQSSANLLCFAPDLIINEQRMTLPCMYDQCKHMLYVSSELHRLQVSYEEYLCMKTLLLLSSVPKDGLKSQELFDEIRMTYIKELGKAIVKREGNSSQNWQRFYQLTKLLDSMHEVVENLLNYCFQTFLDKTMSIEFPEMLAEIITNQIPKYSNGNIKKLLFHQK
Outline: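 Using MMTV-bla HeLa cells in medium with 1% stripped FBS and 25 mM HEPES, compounds were titrated and incubated overnight-length (18 h). Beta-lactamase cleavage of CCF4 was quantified by dual-emission fluorescence.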

[22] = qHTS assay for small molecule antagonists of retinoid X receptor alpha signaling (AID 588546; active = well fitted inhibition curve with a large enough effect in the signal ratio, with a control signal flat, not every such curve was filed as active; the % refers to the signal ratio;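 note: cells stimulated with 9-cis-retinoic acid as agonist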); conditions: HEK293T RXRa-UAS-bla, beta-lactamase ratio, antagonist mode; measured here: W530 green channel, cytotoxicity proxy
Outline: (§1)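 Beta-lactamase reporter inhibition, read as CCF4 fluorescence ratio (ex 405, em 460/530 nm) after 2 h at RT. HEK293T UAS-bla cells, 2500/well, were stimulated with 9-cis-RA at 500 or 100 nM final alongside test compound for 18 h at 37 C.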

[23] = target: Retinoic acid receptor RXR-alpha (Homo sapiens) (UniProt P19793); test: as above; conditions: HEK293T RXRa-UAS-bla, beta-lactamase ratio, antagonist mode
Retinoic acid receptor RXR-alpha (Homo sapiens), sequence (P19793 whole entry, looked up): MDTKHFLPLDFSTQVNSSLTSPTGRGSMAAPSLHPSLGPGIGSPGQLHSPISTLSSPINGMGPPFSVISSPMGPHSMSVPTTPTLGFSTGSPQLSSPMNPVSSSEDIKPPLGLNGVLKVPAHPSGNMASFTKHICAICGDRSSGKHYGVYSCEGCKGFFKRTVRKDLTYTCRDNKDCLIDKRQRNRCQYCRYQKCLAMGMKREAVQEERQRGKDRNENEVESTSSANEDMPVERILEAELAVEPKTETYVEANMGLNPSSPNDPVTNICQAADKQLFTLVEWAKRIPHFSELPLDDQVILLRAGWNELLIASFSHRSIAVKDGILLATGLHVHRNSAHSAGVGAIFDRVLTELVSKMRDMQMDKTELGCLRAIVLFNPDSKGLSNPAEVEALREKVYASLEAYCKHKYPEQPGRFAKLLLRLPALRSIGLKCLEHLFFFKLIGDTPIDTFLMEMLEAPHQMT
Outline: as §1

[24] = qHTS assay for small molecule disruptors of the mitochondrial membrane potential - 1 hr assay (AID 651754; calls by dose curve; note: nearly all actives have a fitted effect of over 35% in size)
Outline: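 Loss of mitochondrial potential shifts the cationic dye from red mitochondrial aggregates to green cytoplasmic monomers. Cells (HepG2) are treated with compound for 1 hr before a 30 min dye incubation at 37C.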

[25] = qHTS assay for small molecule disruptors of the mitochondrial membrane potential - 5 hr assay (AID 651755; calls by dose curve; note: nearly all actives have a fitted effect of over 40% in size)
Outline: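 Membrane-potential dye readout: red aggregate (540 ex/590 em) versus green monomer (490 ex/535 em) fluorescence after 30 min dye loading, following 5 hr compound exposure at 37C of overnight-plated HepG2 cells.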

[26] = target: Tumor necrosis factor (Homo sapiens) (UniProt P01375); test: qHTS assay to identify small molecules that stimulate Tumor Necrosis Factor-alpha (TNF-alpha) secretion (AID 651757; active = well fitted curve in the direction sought with a large enough effect in the signal ratio; the % refers to the signal ratio)
Tumor necrosis factor (Homo sapiens), sequence (P01375 whole entry, looked up): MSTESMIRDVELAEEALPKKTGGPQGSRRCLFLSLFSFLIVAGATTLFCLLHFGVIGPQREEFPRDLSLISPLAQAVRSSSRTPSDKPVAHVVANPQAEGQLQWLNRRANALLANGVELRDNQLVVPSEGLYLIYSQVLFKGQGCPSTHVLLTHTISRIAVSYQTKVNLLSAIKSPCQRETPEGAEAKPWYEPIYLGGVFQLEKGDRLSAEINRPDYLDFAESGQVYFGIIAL
Outline: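 Human monocytic THP-1 cells are plated, treated with compound and held at 37 C for 17 hrs. Labeled anti-TNF-alpha antibody mixture is then added; after 3 hr at room temperature, TR-FRET signal reports secreted TNF-alpha.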

[27] = qHTS assay for environmental chemicals that activate the Aryl hydrocarbon Receptor (AhR) signaling pathway (AID 651777); conditions: 1A2-DRE human hepatoma cells, luciferase, 24 h; activation: stronger effect = higher value; note: nearly all actives have a fitted effect of over 15% in size
Outline: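 Measured luciferase activity, read 30 min after One-Glo addition at room temperature, from human hepatoma cells bearing a dioxin response element–CYP1A2 promoter reporter and exposed to compound for 24 hr at 37 C.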

[28] = target: Peroxisome proliferator-activated receptor alpha (Homo sapiens) (UniProt Q07869); test: qHTS assay for small molecule agonists of the peroxisome proliferator-activated receptor alpha (PPARalpha) signaling pathway (AID 651778); conditions: PathHunter PPARalpha complementation, chemiluminescence, 6 h; max response: stronger effect = higher value
Peroxisome proliferator-activated receptor alpha (Homo sapiens), sequence (Q07869 whole entry, looked up): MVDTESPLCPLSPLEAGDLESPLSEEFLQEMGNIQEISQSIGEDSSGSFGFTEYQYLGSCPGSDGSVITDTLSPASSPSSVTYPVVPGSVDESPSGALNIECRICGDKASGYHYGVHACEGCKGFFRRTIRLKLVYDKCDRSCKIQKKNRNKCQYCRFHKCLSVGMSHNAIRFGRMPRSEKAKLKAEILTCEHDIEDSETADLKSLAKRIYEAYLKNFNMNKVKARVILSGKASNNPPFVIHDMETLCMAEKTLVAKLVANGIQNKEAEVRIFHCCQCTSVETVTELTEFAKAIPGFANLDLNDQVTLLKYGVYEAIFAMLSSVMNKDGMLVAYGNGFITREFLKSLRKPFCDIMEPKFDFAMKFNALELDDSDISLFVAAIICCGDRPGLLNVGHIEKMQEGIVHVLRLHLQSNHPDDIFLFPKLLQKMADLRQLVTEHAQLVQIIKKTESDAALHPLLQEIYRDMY
Outline: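 Chemiluminescence from complemented enzyme reported PPARalpha activation in cells after 6 hr of compound treatment at 37 C. The detection reagent was incubated for 60 min at room temperature, and compounds were scored as agonists.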

[29] = qHTS assay for small molecule antagonists of the retinoid-related orphan receptor gamma (ROR-gamma) signaling pathway - cell viability counter screen (AID 720652; active = well fitted curve in the direction sought with a large enough effect in the repeat runs; an effect the other way counts as inactive or inconclusive;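 note: CHO reporter cells with doxycycline-induced ROR-gamma expression; series mostly up to about 92 µM; compound exposure lasted 16 hr before ATP read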)
Outline: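 Steps: seed CHO cells bearing TET-inducible ROR and ROR response element-luciferase; rest 5 hr at 37 C; add compound, then doxycycline; incubate 16 hr; add CellTiter-Glo and read luminescence as ATP-based viability.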

[30] = qHTS assay for small molecule agonists of the antioxidant response element (ARE) signaling pathway measured by Nrf2-dependant transcriptional activity - cell viability counter screen (AID 720653; active = well fitted curve in the direction sought with a large enough effect in the repeat runs; an effect the other way counts as inactive or inconclusive); conditions: ARE-bla HepG2 viability, CellTiter-Glo ATP luminescence, 16 h; max response: stronger effect = lower value
Outline: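 Cytotoxicity counter screen: intracellular ATP quantified by CellTiter-Glo luminescence in the same ARE-bla HepG2 plates, after 16 h compound exposure and a 2 h beta-lactamase substrate step.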

[31] = qHTS assay for cell viability of HEK293 cells (AID 743288); conditions: ATP luminescence (CellTiter-Glo), 18 h; max response: stronger effect = lower value; note: nearly all actives have a fitted effect of over 50% in size
Outline: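 Steps: plate 2,000 parental HEK293 cells per well; incubate ≥5 h, 37 C; add compounds in DMSO; incubate 18 h, 37 C; add CellTiter-Glo; wait 30 min at room temperature; read luminescence.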

[32] = qHTS assay for cell viability of the p53RE-bla HCT-116 cell line (AID 743292)
Outline: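 Intracellular ATP of p53RE-bla HCT-116 cells measured by luciferase luminescence following 16 h compound incubation at 37 C; DMSO-only wells served as vehicle controls.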

[33] = target: Rap guanine nucleotide exchange factor 3 (Homo sapiens) (UniProt O95398); test: Confirmatory qHTS for agonist of cAMP-regulated guanine nucleotide exchange factor 3 (EPAC1) (AID 1645881);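 note: EPAC1 catalysed release of BODIPY-GDP from Rap1B seen as fluorescence loss; nearly all actives have a fitted effect of over 75% in size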
Rap guanine nucleotide exchange factor 3 (Homo sapiens), sequence (O95398 whole entry, looked up): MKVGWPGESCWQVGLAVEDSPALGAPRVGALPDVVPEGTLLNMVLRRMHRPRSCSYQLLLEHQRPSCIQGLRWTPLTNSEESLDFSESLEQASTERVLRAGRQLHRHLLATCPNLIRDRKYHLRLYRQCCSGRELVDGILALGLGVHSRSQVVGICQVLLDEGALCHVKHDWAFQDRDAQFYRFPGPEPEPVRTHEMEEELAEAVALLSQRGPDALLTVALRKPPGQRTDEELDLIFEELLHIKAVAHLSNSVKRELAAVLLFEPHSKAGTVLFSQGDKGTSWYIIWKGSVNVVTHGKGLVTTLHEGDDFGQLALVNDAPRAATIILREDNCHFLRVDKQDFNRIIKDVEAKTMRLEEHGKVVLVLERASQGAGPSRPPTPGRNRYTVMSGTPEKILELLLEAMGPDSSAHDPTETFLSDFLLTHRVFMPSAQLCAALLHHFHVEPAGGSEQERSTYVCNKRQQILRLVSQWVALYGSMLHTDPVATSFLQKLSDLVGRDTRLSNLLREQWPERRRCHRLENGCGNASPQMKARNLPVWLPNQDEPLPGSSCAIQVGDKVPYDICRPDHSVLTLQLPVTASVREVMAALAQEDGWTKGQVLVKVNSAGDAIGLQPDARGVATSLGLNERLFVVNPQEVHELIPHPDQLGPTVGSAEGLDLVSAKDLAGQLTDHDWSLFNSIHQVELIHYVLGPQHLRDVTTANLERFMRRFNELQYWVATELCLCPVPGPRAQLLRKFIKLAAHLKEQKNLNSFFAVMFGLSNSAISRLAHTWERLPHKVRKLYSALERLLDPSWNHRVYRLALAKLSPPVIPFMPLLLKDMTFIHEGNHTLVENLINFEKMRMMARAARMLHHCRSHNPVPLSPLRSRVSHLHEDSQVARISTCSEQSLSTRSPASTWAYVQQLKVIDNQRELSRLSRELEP

[34] = target: Rap guanine nucleotide exchange factor 4 (Homo sapiens) (UniProt Q8WZA2); test: Confirmatory qHTS for agonist of cAMP-regulated guanine nucleotide exchange factor 4 (EPAC2) (AID 1645884);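 note: nucleotide exchange releases bodipy-GDP from Rap1 and this lowers its fluorescence; nearly all actives have a fitted effect of over 65% in size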
Rap guanine nucleotide exchange factor 4 (Homo sapiens), sequence (Q8WZA2 whole entry, looked up): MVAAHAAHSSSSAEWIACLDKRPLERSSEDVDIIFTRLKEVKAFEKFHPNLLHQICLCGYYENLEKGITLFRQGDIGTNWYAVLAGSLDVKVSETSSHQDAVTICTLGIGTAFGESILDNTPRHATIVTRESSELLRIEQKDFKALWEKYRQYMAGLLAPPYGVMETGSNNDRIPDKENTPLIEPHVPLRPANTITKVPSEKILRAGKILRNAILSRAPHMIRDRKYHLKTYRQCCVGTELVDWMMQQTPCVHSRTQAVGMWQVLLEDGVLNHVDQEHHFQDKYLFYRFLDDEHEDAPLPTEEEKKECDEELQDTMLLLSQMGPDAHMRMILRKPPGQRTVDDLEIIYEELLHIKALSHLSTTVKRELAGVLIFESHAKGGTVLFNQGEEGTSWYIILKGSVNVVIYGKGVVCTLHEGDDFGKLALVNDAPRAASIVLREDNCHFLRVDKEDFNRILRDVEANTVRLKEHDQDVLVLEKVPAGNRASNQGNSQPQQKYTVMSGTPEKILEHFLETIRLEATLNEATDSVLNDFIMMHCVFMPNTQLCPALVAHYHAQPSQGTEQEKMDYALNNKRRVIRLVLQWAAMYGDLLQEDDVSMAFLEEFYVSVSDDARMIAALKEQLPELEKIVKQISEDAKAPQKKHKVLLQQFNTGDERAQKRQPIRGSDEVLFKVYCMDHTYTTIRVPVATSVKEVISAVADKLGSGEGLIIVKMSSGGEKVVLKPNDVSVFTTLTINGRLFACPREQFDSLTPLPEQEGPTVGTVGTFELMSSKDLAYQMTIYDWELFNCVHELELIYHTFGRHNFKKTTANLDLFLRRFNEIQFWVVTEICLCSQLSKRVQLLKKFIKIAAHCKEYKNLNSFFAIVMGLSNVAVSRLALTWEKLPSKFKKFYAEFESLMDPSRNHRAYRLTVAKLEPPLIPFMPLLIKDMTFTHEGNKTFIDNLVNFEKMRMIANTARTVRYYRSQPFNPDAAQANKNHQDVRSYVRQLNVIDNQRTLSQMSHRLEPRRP

[35] = target: Rap guanine nucleotide exchange factor 3 (Homo sapiens) (UniProt O95398); test: Counterscreen qHTS for antagonist of cAMP-regulated guanine nucleotide exchange factor 3 (EPAC1) (AID 1645888);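 note: fluorescence loss as bound BODIPY-GDP is released from Rap1B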
Outline: (§2)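 Rap1B-BODIPY-GDP 250 nM + GDP 50 uM; cpds 7-pt, final 9.74 nM–152 uM (activator mode) or from 7.32 nM upwards (inhibitor mode); RT; FI 480/540 nm at 5 and 30 min, then ± cAMP, reread.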

[36] = target: Rap guanine nucleotide exchange factor 3 (Homo sapiens) (UniProt O95398); test: Counterscreen qHTS for agonist of cAMP-regulated guanine nucleotide exchange factor 3 (EPAC1) (AID 1645889); note: nearly all actives have a fitted effect of over 40% in size
Outline: as §2

[37] = target: Nuclear receptor subfamily 1 group I member 2 (Rattus norvegicus) (UniProt Q9R1A7); test: qHTS assay for small molecule activators of the rat pregnane X receptor (rPXR) signaling pathway (AID 651751; call rule not given here); conditions: rPXR reporter cells, luciferase (One-Glo), 24 h
Nuclear receptor subfamily 1 group I member 2 (Rattus norvegicus), sequence (Q9R1A7 whole entry, looked up): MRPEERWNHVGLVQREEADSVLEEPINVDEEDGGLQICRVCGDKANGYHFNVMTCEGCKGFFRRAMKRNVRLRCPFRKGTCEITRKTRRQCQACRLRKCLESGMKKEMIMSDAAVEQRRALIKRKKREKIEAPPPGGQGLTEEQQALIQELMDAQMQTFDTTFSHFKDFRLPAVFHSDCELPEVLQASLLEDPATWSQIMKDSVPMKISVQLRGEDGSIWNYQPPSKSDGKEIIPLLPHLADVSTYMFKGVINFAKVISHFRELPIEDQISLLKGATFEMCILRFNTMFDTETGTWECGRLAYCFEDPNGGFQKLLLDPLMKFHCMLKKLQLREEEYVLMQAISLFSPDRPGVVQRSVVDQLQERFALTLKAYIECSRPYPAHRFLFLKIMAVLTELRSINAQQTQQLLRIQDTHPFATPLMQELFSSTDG

[38] = qHTS assay for small molecule activators of the human pregnane X receptor (PXR) signaling pathway (AID 720659; call rule not given here)

## C[C@H](CCC(=O)O)[C@H]1CC[C@H]2[C@@H]3CC[C@@H]4C[C@H](O)CC[C@]4(C)[C@H]3CC[C@]12C
[1]
  Potency: inactive
[2]
  Potency: inactive
[3]
  Potency: inactive
[4]
  Potency: inactive
[5]
  Potency: inactive
[6]
  Potency: inactive
[7]
  Potency: inactive
[8]
  Potency: inactive
[9]
  Potency: inactive
[10]
  Potency: inactive
[11]
  Potency: inactive
[12]
  Potency: inactive
[13]
  Potency: inactive
[14]
  Potency: inactive
[15]
  Potency: inactive
[16]
  Potency: inactive
[17]
  Potency: inactive
[18]
  Potency: inactive
[19]
  Potency: inactive
[20]
  Potency: inactive
[21]
  activation: -9.27% (inactive) and -13.3% (inactive)
[22]
  max response: 21.6% and 12.2%
[23]
  max response: -5.6% (inactive) and -21.5% (inactive)
[24]
  Potency: inactive
[25]
  Potency: inactive
[26]
  outcome: inactive
[27]
  activation: 1.31% (inactive) and 0.102% (inactive)
[28]
  max response: 2.21% (inactive) and -0.262% (inactive)
[29]
  Potency: inactive
[30]
  max response: 1.28% (inactive) and 4.08% (inactive)
[31]
  max response: -8.43% (inactive) and -9.1% (inactive)
[32]
  Potency: 31.6 µM (active) and 35.5 µM (active)
[33]
  Potency: inactive
[34]
  Potency: inactive
[35]
  Potency: inactive
[36]
  Potency: inactive
[37]
  max response: 6.51% (inactive) and -5.67% (inactive)
[38]
  outcome: inactive
